From PubChem BioAssay (EPA / NIEHS)
Calls of active or inactive are those of the source. Rule for the calls: active = hit-call score of the fitted dose curve at least 0.9, where 1 is the maximum; inactive = score below 0.9.

Assay: CCTE_Shafer_MEA_acute_per_burst_spike_number_mean: CCTE's Neural Acute Assay for Average Number of Spikes Per Burst, Shafer Lab (AID 2284015);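 note: hits are decreases in mean spikes per burst versus baseline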
Protocol: CCTE_Shafer_MEA_acute assay is conducted using Axion Biosystems 48 well microelectrode array (MEA) plates and Maestro recording system. Each well of the MEA plate contains a grid of 16 microelectrodes embedded in the culture surface. Electrically active cells, such as neurons, can be cultured over the electrodes, and electrical activity in these cells can be recorded extracellularly. The spontaneous firing of neurons is captured from each electrode on a microsecond timescale providing both temporally and spatially precise data. […] The CCTE_Shafer_MEA_acute assay uses primary cultures of rat cortical neurons. As these cultures mature over time, neural networks develop functional activity and form cohesive networks in which electrical activity can be highly coordinated. Baseline 40-minute recordings are made on days post-plating 13 or 15, followed by a secondary 40-minute recording after chemical exposure.CCTE_Shafer_MEA_acute_per_burst_spike_number_mean is a component of the CCTE_Shafer_MEA_acute assay. It measures the average number of spikes (action potential firings) in a single-electrode burst (temporally-clustered group of spikes) during a recording in a microelectrode array (MEA) using Axion Biosystems Maestro 768 channel amplifier with the AxIS adaptive spike detector. The recordings before and after chemical treatment are used to calculate a percent change in the mean number of spikes per burst in each well.Data from the assay component CCTE_Shafer_MEA_acute_per_burst_spike_number_mean was analyzed into 1 assay endpoint. This assay endpoint, CCTE_Shafer_MEA_acute_per_burst_spike_number_mean, was analyzed in the negative analysis fitting direction relative to DMSO as the negative control and baseline of activity. Using a type of functional reporter, gain or loss-of-signal activity can be used to understand electrical activity.
Spontaneous activity in the cortical cultures was recorded using an Axion Biosystems Maestro 768 channel amplifier and Axion Integrated Studios (AxIS) v1.8 (or later) software. The amplifier recorded from all channels simultaneously (gain = 1200 x; sampling rate = 12.5 kHz/channel): raw signals were filtered with a Butterworth band-pass filter (300-5000 Hz), which filters out slower local field potentials leaving only fast potentials, i.e., "spikes", arising from extracellular currents associated with action potentials (Pine 2006; Wheeler and Nam 2011). On-line spike detection of filtered signals was conducted with the AxIS adaptive spike detector, using a threshold of 8x the root mean squared (rms) noise on each channel. Any electrodes with rms noise levels greater than 5 uV were grounded (e.g., no data were recorded). Once grounded, an electrode was grounded for the duration of the experiment. All recordings were conducted at 37 C. Wells were deemed usable if on the day of the exposure >/= 10 electrodes were active (defined as >/= 5 spikes/min). On DIV 13 or 15, a minimum of three wells from one cortical culture preparation were treated with each compound (0.03-40 uM). Prior to recording baseline activity, each mwMEA plate was placed in the Maestro at 37 C and allowed to sit for 20 min while firing rates stabilized. Baseline activity (40 min) was recorded before the addition of each compound. An additional 40 min of spontaneous activity was recorded in the presence of each compound. Changes in network parameters relative to baseline were assessed following compound treatment.

AC50, active:
Oc1c(Cl)cc(Cl)c(Cl)c1Cc1c(O)c(Cl)cc(Cl)c1Cl 0.155 µM, CC(CN=Cc1ccccc1O)N=Cc1ccccc1O (stereo not given) 15 µM

outcome, inactive:
O=C(Nc1ccc2c(O)c(N=Nc3ccc(N=Nc4ccc(S(=O)(=O)O)cc4)cc3)c(S(=O)(=O)O)cc2c1)c1ccccc1, CCOC(=O)C(C#N)=C(c1ccccc1)c1ccccc1, O=CN1CCOCC1, CN(C)C(=S)SC(=S)N(C)C, CCCCCCC(CO)CCCC (stereo not given), CC1(C)CCC[C@]2(C)[C@H]3CCO[C@]3(C)CC[C@@H]12, COCCc1ccc(OCC(O)CNC(C)C)cc1 (stereo not given), C=CC(C)(O)CCC=C(C)C (stereo not given)
